Of roughly 7,900 targets only a part is listed; those with a hit were picked by preference. About 0.6% of all pairs of compound and target were hits. Unmarked numbers belong to inactive results.
Assays:
Assay in all cases: log2 fold change, soluble protein after heating vs DMSO (PISA); higher = thermal stabilisation; K562 cells, 10 uM, 30 min; active = over 0.2 and 3.5 SD of the protein, either way, in both replicates (recomputed)
[1] = compound: CS(=O)(=O)c1ccc(-c2cnc(N)c(C(=O)Nc3ccccc3)n2)cc1
Summary of the method: (§1)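 For each measurement, 10 μM compound was applied for 30 min to K562 cells at 2×10^6 cells/mL. Aliquots were heated for 3 min across 48°C-58°C, pooled, and extracted in PBS with 0.5% NP-40 at 4°C; the supernatant after 21,000xg for 90 min was soluble protein. This was quantified by TMTpro 16plex LC-MS/MS with channel sums equalised, and thermal stability was reported relative to control samples from duplicates, on a log2 fold-change scale.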

crizotinib = compound: C[C@@H](Oc1cc(-c2cnn(C3CCNCC3)c2)cnc1N)c1c(Cl)ccc(F)c1Cl [crizotinib]
Summary of the method: as §1

[2] = compound: C[C@@H]1COCCN1C2=NC(=NC(=C2)C3(CC3)S(=O)(=O)C)C4=C5C=CNC5=CC=C4
Summary of the method: as §1

[3] = compound: C[C@H](C1=CC=C(C=C1)C(=O)NC2=C3C=CNC3=NC=C2)N
Summary of the method: as §1

duvelisib = compound: C[C@H](Nc1ncnc2nc[nH]c12)c1cc2cccc(Cl)c2c(=O)n1-c1ccccc1 [duvelisib]
Summary of the method: as §1

gandotinib = compound: Cc1cc(Nc2cc(CN3CCOCC3)c3nc(C)c(Cc4ccc(Cl)cc4F)n3n2)n[nH]1 [gandotinib]
Summary of the method: as §1

tozasertib = compound: Cc1cc(Nc2cc(N3CCN(C)CC3)nc(Sc3ccc(NC(=O)C4CC4)cc3)n2)n[nH]1 [tozasertib]
Summary of the method: as §1

[4] = compound: Cc1cc(SCc2sc(-c3ccc(C(F)(F)F)cc3)nc2C)ccc1OCC(=O)O
Summary of the method: as §1

doramapimod = compound: Cc1ccc(-n2nc(C(C)(C)C)cc2NC(=O)Nc2ccc(OCCN3CCOCC3)c3ccccc23)cc1 [doramapimod]
Summary of the method: as §1

ispinesib = compound: Cc1ccc(C(=O)N(CCCN)[C@@H](c2nc3cc(Cl)ccc3c(=O)n2Cc2ccccc2)C(C)C)cc1 [ispinesib]
Summary of the method: as §1

Sequence of UniProt Q8N6R0 (Q8N6R0 whole entry, looked up): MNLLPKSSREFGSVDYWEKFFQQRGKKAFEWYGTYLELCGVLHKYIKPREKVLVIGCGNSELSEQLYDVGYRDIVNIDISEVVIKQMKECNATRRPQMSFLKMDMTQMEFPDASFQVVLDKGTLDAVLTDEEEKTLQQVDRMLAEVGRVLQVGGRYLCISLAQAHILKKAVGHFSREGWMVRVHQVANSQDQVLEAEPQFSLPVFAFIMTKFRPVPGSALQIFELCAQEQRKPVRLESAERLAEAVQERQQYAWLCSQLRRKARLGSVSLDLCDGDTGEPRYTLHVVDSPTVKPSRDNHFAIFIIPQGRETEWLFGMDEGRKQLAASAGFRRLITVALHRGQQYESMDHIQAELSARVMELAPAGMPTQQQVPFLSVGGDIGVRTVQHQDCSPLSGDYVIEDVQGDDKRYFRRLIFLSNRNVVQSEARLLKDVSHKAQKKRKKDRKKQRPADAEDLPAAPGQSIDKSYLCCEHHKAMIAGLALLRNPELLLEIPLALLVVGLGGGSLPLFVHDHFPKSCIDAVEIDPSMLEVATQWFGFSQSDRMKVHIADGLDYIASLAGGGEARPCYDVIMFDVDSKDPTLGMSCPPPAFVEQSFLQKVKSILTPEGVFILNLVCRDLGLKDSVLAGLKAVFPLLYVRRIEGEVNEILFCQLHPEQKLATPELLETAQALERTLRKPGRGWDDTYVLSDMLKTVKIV
Sequence of UniProt Q9BW60 (Q9BW60 whole entry, looked up): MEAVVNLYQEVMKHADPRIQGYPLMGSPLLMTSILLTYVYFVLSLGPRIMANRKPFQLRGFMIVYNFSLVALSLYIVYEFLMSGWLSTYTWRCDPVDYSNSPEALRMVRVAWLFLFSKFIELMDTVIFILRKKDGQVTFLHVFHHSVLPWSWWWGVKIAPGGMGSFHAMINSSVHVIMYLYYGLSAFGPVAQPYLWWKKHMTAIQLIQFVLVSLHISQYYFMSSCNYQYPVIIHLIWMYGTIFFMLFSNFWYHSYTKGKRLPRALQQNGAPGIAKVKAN
Sequence of UniProt Q9Y5Q0 (Q9Y5Q0 whole entry, looked up): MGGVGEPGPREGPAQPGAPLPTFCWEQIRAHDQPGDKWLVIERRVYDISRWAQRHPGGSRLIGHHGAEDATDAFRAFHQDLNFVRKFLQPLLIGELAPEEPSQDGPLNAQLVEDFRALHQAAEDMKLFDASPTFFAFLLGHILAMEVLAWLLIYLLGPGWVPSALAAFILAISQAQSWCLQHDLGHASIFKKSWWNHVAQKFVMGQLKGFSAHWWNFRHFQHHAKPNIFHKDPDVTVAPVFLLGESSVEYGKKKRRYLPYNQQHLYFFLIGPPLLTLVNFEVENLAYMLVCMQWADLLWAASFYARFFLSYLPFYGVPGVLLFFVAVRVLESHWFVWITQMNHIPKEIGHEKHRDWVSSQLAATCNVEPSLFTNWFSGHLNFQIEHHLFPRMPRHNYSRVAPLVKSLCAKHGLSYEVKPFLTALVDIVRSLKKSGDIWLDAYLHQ
Sequence of UniProt P29692 (P29692 whole entry, looked up): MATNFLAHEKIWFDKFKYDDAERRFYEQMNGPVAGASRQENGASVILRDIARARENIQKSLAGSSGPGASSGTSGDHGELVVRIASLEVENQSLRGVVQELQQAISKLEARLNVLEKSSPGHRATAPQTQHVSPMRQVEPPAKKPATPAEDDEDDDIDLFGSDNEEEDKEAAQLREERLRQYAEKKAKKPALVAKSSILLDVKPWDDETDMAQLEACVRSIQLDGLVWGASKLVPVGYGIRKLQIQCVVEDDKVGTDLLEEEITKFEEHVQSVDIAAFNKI
Sequence of UniProt Q9NVR5 (Q9NVR5 whole entry, looked up): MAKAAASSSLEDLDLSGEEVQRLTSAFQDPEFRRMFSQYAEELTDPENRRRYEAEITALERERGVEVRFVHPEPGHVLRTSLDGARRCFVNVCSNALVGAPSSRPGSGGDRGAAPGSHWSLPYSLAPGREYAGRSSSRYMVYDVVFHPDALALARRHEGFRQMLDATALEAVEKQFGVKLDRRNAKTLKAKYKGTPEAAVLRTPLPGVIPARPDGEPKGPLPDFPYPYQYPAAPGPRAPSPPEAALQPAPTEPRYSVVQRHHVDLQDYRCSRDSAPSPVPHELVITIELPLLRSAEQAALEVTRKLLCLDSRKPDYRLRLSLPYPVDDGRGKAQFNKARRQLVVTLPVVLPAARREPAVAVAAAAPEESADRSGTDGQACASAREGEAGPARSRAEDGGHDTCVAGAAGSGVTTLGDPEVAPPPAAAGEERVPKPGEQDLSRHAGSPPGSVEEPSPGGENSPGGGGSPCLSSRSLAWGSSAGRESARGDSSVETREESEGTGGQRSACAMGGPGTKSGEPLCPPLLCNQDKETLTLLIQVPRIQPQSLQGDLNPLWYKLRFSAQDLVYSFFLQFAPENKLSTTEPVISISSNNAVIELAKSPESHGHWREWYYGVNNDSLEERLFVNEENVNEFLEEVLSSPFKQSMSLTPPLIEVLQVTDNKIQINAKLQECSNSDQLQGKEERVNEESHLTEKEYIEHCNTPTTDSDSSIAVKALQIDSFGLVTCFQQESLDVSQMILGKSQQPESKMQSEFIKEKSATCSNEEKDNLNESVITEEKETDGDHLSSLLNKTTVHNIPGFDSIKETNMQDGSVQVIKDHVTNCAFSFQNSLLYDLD
Sequence of UniProt Q9H773 (Q9H773 whole entry, looked up): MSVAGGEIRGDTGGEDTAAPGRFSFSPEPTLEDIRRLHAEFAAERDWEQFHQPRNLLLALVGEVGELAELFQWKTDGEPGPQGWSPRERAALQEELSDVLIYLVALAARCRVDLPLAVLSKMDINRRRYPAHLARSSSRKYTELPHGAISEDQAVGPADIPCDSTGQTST
Sequence of UniProt Q5VYK3 (Q5VYK3 whole entry, looked up): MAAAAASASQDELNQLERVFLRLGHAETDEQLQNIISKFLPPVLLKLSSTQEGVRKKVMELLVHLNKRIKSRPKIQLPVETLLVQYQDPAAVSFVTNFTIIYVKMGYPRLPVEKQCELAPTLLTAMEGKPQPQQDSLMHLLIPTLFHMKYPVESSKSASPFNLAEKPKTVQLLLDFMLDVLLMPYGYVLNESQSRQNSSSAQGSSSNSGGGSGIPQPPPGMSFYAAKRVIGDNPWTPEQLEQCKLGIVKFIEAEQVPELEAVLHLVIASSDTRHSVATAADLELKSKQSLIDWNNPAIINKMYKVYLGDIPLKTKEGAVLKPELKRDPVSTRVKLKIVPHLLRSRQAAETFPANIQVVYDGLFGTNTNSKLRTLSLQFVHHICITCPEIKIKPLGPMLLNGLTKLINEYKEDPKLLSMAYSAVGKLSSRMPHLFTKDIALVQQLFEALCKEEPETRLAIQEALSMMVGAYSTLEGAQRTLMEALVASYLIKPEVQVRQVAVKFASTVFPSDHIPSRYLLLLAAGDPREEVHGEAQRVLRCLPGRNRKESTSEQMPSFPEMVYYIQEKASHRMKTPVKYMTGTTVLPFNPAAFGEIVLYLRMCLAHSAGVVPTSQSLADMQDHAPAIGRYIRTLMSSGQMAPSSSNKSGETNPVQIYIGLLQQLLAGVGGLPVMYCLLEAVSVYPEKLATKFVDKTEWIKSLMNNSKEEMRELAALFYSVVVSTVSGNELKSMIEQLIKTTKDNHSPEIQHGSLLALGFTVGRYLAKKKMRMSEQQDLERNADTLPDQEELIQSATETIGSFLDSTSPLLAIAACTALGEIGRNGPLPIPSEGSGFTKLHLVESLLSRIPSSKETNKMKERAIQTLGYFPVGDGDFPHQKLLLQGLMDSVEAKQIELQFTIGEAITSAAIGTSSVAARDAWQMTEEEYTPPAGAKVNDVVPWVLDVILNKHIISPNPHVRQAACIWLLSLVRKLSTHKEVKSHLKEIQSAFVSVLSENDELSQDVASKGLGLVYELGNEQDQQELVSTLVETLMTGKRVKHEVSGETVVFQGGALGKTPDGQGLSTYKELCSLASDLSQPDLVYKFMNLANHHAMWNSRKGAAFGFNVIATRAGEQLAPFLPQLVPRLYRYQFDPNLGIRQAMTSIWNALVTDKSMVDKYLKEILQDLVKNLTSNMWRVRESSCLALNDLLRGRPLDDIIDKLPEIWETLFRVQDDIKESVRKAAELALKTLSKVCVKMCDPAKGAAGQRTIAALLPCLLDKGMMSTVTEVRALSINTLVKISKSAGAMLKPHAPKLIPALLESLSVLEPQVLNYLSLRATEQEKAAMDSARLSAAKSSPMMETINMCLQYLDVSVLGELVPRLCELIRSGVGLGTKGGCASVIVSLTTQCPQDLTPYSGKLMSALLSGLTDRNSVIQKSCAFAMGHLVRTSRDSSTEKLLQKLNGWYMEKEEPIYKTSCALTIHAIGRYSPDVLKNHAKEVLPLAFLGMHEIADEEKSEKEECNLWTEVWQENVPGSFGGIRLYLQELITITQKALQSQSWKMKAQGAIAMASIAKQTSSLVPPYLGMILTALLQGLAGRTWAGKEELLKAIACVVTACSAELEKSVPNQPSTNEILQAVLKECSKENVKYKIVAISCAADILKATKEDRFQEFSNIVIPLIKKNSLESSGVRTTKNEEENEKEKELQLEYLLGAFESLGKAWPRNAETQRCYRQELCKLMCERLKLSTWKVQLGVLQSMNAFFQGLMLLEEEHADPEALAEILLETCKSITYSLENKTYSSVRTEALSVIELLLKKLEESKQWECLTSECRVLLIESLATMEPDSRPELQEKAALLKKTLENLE
Sequence of UniProt P39656 (P39656 whole entry, looked up): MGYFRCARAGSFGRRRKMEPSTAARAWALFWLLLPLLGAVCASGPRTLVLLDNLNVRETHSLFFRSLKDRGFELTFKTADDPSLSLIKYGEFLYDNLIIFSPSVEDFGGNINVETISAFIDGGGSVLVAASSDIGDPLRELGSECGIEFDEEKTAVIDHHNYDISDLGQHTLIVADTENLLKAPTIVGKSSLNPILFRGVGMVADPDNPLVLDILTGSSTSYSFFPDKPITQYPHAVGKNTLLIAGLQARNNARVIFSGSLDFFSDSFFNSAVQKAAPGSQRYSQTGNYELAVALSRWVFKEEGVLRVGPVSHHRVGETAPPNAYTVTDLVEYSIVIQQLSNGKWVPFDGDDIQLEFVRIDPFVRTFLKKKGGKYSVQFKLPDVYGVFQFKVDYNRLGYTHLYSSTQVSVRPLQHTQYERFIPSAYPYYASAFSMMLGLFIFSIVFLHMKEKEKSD

Target | log2 fold change [1] | log2 fold change (crizotinib) | log2 fold change [2] | log2 fold change [3] | log2 fold change (duvelisib) | log2 fold change (gandotinib) | log2 fold change (tozasertib) | log2 fold change [4] | log2 fold change (doramapimod) | log2 fold change (ispinesib)
DDOST (UniProt P39656) | 0.014 | -0.051 | -0.065 | -0.055 | -0.074 | 0.02 | 0.022 | -0.016 | 0.005 | 0.13
DNM2 (UniProt P50570) | 0.017 | -0.082 | 0.062 | -0.021 | 0.05 | -0.06 | -0.071 | 0.039 | -0.039 | -0.01
EEA1 (UniProt Q15075) | -0.007 | -0.007 | -0.014 | -0.046 | 0.006 | 0.02 | -0.012 | -0.04 | 0.002 | -0.22 (active)
FAF2 (UniProt Q96CS3) | 0.049 | -0.056 | 0.042 | 0.049 | 0.031 | 0.022 | 0.016 | 0.059 | 0.023 | -0.011
EHBP1L1 (UniProt Q8N3D4) | 0.034 | -0.01 | -0.005 | 0.012 | 0.139 | -0.206 | 0.067 | 0.115 | -0.018 | -0.047
FADS3 (UniProt Q9Y5Q0) | 0.042 | -0.237 | 0.198 | 0.055 | 0.079 | -0.058 | -0.042 | 0.073 | -0.013 | -0.311 (active)
DPH5 isoform 5 (UniProt Q9H2P9) | 0.017 | 0.092 | 0.072 | -0.046 | 0.077 | -0.011 | -0.01 | -0.01 | -0.025 | 0.076
EOGT (UniProt Q5NDL2) | 0.052 | 0 | -0.054 | 0.069 | 0.045 | -0.003 | -0.05 | -0.137 | 0.068 | -0.006
ELOC (UniProt Q15369) | 0.038 | 0.074 | 0.279 (active) | -0.07 | 0.137 | -0.001 | 0.06 | -0.015 | 0.012 | 0.134
EED, A0A5F9ZI63 | -0.074 | 0.045 | -0.047 | 0.007 | 0.014 | 0.07 | -0.016 | -0.013 | 0.028 | 0.019
DBNL isoform 3 (UniProt Q9UJU6) | 0.041 | -0.116 | 0.073 | -0.016 | 0.037 | -0.094 | 0.048 | -0.015 | 0.054 | -0.048
DCTN1 isoform 4 (UniProt Q14203) | -0.013 | -0.112 | 0.015 | 0.131 | -0.045 | 0.016 | 0.037 | 0.111 | 0.088 | -0.141
DCTPP1 (UniProt Q9H773) | -0.025 | 0.142 | 0.179 | -0.177 | 0.072 | -0.004 | 0.024 | -0.064 | -0.002 | 0.203
DUS3L (UniProt Q96G46) | -0.015 | 0.112 | 0.019 | -0.075 | -0.005 | -0.027 | 0.043 | 0.022 | 0.033 | 0
CUEDC2 (UniProt Q9H467) | 0.028 | -0.029 | 0.026 | -0.113 | 0.048 | -0.017 | 0.109 | 0.012 | -0.087 | 0.024
DNAAF2 (UniProt Q9NVR5) | 0.018 | -0.015 | -0.067 | 0.003 | 0.019 | -0.182 | 0.02 | -0.034 | 0.042 | 0.032
EIF4E isoform 2 (UniProt P06730) | 0.198 | 0.165 | 0.4 (active) | -0.099 | 0.143 | -0.006 | 0.003 | -0.02 | -0.045 | 0.159
EPHX2 (UniProt P34913) | 0.036 | 0.169 | 0.194 | -0.019 | 0.029 | -0.018 | 0.144 | -0.032 | -0.016 | -0.01
EXOC1 (UniProt Q9NV70) | -0.036 | -0.336 | -0.007 | 0.174 | -0.013 | -0.179 | -0.016 | 0.067 | 0.138 | -0.472 (active)
EXOC4 (UniProt Q96A65) | 0.003 | -0.275 | -0.099 | 0.098 | -0.028 | -0.068 | 0.041 | 0.162 | 0.016 | -0.29
DOHH (UniProt Q9BU89) | 0.049 | 0.06 | 0.287 | -0.154 | 0.055 | 0.029 | 0.127 | 0.022 | 0.005 | -0.015
DHX36 (UniProt Q9H2U1) | -0.071 | -0.101 | -0.062 | 0.2 | -0.029 | 0.069 | -0.047 | 0.045 | 0.051 | -0.081
FAM117A (UniProt Q9C073) | -0.039 | -0.166 | -0.013 | -0.132 | -0.119 | -0.053 | -0.12 | 0.067 | 0.017 | 0.024
EFCAB14 (UniProt O75071) | 0.045 | -0.301 (active) | 0.083 | 0.041 | 0.006 | -0.009 | -0.097 | -0.006 | -0.01 | -0.004
EDEM2 (UniProt Q9BV94) | 0.036 | 0.024 | -0.119 | 0.163 | -0.074 | -0.081 | -0.015 | 0.111 | 0.065 | -0.04
EEF1D isoform 2 (UniProt P29692) | 0.043 | 0.004 | -0.028 | 0.066 | -0.011 | -0.057 | 0.038 | 0.04 | 0.026 | -0.055
DIAPH1 (UniProt O60610) | 0.047 | -0.152 | -0.054 | 0.168 | -0.058 | -0.063 | 0.153 | 0.125 | 0.135 | -0.089
EEF1AKNMT (UniProt Q8N6R0) | -0.011 | -0.059 | 0.006 | 0.111 | -0.047 | -0.09 | 0.071 | 0.153 | 0.077 | -0.072
ECPAS (UniProt Q5VYK3) | 0 | -0.18 | 0.01 | 0.081 | 0.024 | -0.115 | 0.048 | 0.099 | -0.032 | -0.016
ELOVL1 (UniProt Q9BW60) | 0.082 | -0.182 | -0.065 | -0.14 | 0.124 | -0.206 | -0.003 | 0.078 | -0.082 | -0.297

Source: the supplement of paper PMC10849652
